Only some compounds are listed: those with a hit (about 3% of all), similar ones and a draw of the others.
Tau fluor cs: counter-screen for tau fibril formation inhibitors. Potency, µM (series often up to 57.7 µM). hit rate 0.93% among 280,000. tau K18 P301L Alexa594 fluorescence, heparin fibrillization. AID 1463; note: nearly all actives have a fitted effect of over 55% in size
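Human tau K18 P301L (15 uM unlabeled, 0.24 uM Alexa 594-labeled) in 100 mM sodium acetate pH 7 with 20 uM heparin, 6 hr at 37 C. ThT 30 uM added, 1 hr ambient; Alexa 594 FP and total fluorescence read at 555/632 nm.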
TexasRed fluor: Texas Red fluorescence interference in TRb-SRC2 counter-screen; TRb/SRC2 Texas Red total fluorescence interference; Potency, µM (highest dose often 106 µM); hit rate 0.29% among 280,000; AID 1479; active = well fitted curve in either direction with a large enough effect; inconclusive = small, poorly fitted or top-dose-only effect
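Human TRb ligand-binding domain at 0.6 uM with 20 nM Texas Red SRC2 peptide in Tris buffer containing 1 uM T3 and 5% DMSO, incubated with compound 5 h at ambient temperature. Total fluorescence (555/632 nm) calculated as parallel + 2 × perpendicular.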
TRb SRC2 PPI: TRbeta-SRC2 interaction inhibition; P10828; TRbeta-SRC2 peptide binding, fluorescence polarization; receptor liganded with 1 µM T3; Potency, µM (highest dose often 106 µM), actives largely listed as inhibitors; hit rate 0.065% among 280,000; AID 1469; note: nearly all actives have a fitted effect of over 50% in size
Target sequence (P10828 whole entry, looked up): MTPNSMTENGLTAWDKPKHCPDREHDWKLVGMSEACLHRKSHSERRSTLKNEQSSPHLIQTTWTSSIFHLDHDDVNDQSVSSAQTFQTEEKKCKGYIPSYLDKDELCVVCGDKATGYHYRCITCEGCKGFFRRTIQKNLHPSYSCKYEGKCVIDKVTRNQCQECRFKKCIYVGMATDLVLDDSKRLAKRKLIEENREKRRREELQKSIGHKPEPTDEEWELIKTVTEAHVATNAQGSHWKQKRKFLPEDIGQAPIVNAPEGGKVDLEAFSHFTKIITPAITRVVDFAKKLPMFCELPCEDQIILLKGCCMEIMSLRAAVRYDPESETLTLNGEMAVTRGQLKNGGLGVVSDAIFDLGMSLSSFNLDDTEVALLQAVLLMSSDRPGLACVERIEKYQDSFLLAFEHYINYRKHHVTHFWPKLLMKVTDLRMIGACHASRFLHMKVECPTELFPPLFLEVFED
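Read-out is fluorescence polarization (555 nm excitation, 632 nm emission) of a Texas Red SRC2 coactivator peptide; loss of signal reflects blocked binding to human TRb ligand-binding domain in the presence of 1 uM T3.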
Tau FP inhib: tau fibrillization inhibition (FP); hit rate 0.39% among 280,000; P10636; K18 P301L tau heparin fibrillization, Alexa594 FP, 6 h; Potency, µM (series often up to 57.7 µM), most hits filed as inhibitors; note: nearly all actives have a fitted effect of over 55% in size
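Read-out: fluorescence polarization of Alexa 594-labeled tau (0.24 uM), 555 nm excitation, 632 nm emission. Mixtures held 15 uM unlabeled K18 P301L, compound and 20 uM heparin, pH 7 acetate buffer, incubated 6 hr at 37 C.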
Tau fibril ThT: blocks human tau fibril formation measured by thioflavin T. P10636. recombinant tau K18 P301L, heparin-induced fibrillization, ThT fluorescence. Potency, µM (top dose mostly 57.4 µM), actives largely listed as inhibitors. hit rate 2.1% among 270,000; note: nearly all actives have a fitted effect of over 55% in size
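ThT emission at 510 nm, taken 1 hr after adding 30 uM dye, quantifies aggregates formed when 20 uM heparin acts on human tau K18 P301L for 6 hr at 37 C.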
Hits are given with their value; . = inactive; ? = inconclusive; / = no result shown; ! = not confirmed by another sample; [ ] = dose if it differs, or a comment. Unless noted, calls come from the whole dose curve; as a rule, active = well fitted curve in the direction sought with a large enough effect; inconclusive = small, poorly fitted or top-dose-only effect, or another doubt; inactive = no such curve, though single readings can be large; an effect the other way counts as inactive or inconclusive.

SMILES	Tau fluor cs	TexasRed fluor	TRb SRC2 PPI	Tau FP inhib	Tau fibril ThT
CCOC(=O)Cc1csc(NC(=O)c2sc3nc4ccc(CC)cc4cc3c2N)n1	.	.	.	.	8.9µM
CCCCC(CC)C(=O)Nc1ccc(Nc2ccccc2)cc1 (stereo unspecified)	10µM[quencher]	.	.	.	?
COc1ccc(-c2cc(C)nc3c(-c4ccc(OC)c(OC)c4)c(C)nn23)cc1	14.1µM[quencher]	.	.	?	10µM
O=C(Cn1nnc(-c2ccc(Cl)cc2)n1)NCc1ccc(F)cc1	.	.	.	.	.
CCOc1ccccc1NC(=O)c1c(NCc2sccc2C)sc2c1CCCCC2	.	.	.	.	?
O=C(Nc1ccc2nc(-c3ccco3)c(-c3ccco3)nc2c1)NC1CC1	12.6µM[quencher]	35.5µM[quencher]	.	?	7.08µM
CCCCNC(=O)CSc1nc(-c2ccc(OC)cc2)cc(C(F)(F)F)n1	.	.	.	?	.
O=[N+]([O-])c1cccc(N2Cc3ccccc3C2)c1	?	.	.	?	16µM
CC1=CC(C)(C)n2c(O)c(N=N)c3c(C)ccc1c32	.	.	.	.	.
COc1cccc(OC)c1C(=O)NC(=S)Nc1cc(-c2nc3ccccc3[nH]2)ccc1Cl	.	.	.	?	.
CCOC(=O)c1ccc(NS(=O)(=O)c2ccc3[nH]c4c(c3c2)CCCCC4)cc1	6.3µM[quencher]	.	.	?	.
Cc1cccc2c1c1ccc3c(c1n2C)C(=O)C=CC3=O	4µM[quencher]	.	.	8.9µM	3.5µM
CCN(CC)CCCNC(=O)Cc1csc2nc(-c3ccc(Cl)cc3)cn12	.	?	.	.	.
CCOc1ccc(CNC(=O)c2cccn2-c2nnc(N3CCCCC3)s2)cc1OC	.	.	.	.	.
CCOc1ccc(NC(=O)c2cnc3sc(N4CCOCC4)nn3c2=O)cc1	.	.	.	.	.
Clc1ccc(-c2nc3ccccn3c2Nc2ccc3c(c2)OCCO3)s1	6.3µM[quencher]	.	.	.	?
COCCCNC(=O)CCc1c(C)nc2cc(-c3ccc(Cl)cc3)nn2c1C	.	.	.	.	.
CSc1cccc(NC(=O)c2c(Cl)cnn2C)c1	.	.	.	.	.
CCc1ccc(NC(=O)c2sc(-n3nc(C)c(Cc4ccc(OC)cc4)c3C)nc2C)cc1	.	?	.	.	.
Cc1[nH][nH]c(=O)c1C(c1c(C)[nH][nH]c1=O)c1cn(Cc2ccccc2Cl)c2ccccc12	.	.	?	?	11.2µM
CCc1ccccc1NC(=O)c1cnc2sc(N3CCCC3)nn2c1=O	.	35.5µM[quencher]	.	.	.
COc1cc(/C=C/C(=O)N2CCC=CC2=O)cc(OC)c1OC	.	.	.	?	8.9µM
CCOC(=O)c1c(C)[nH]c(C2=NNC(=Nc3ccc(OCC)cc3)SC2)c1C	?	.	.	?	14µM
CCCOc1ccc(C(=O)CCN2CCCCC2)cc1	.	.	40µM	.	?
COc1ccc(Br)c2c1-c1nc(NC(=O)c3cccc(C)c3)sc1C2	.	.	.	.	?
SMILES	Tau fluor cs	TexasRed fluor	TRb SRC2 PPI	Tau FP inhib	Tau fibril ThT
COc1ccc(N(C(=O)c2ccc(Cl)cc2)S(=O)(=O)c2ccc(C)cc2)cc1	.	.	.	.	.
CCN1CCN(c2cc(C)c3cc(NC(=O)c4cccs4)ccc3n2)CC1	?	.	.	.	?
COc1ccccc1OCCn1cc(/C=N/NC(N)=S)c2ccccc21	?	.	.	?	?
Cc1ccc(NCCC(=O)c2cccc([N+](=O)[O-])c2)c(C)c1	16µM[quencher]	.	.	?	?
CC(=O)Nc1ccc(N/C=C/C(=O)c2ccco2)cc1	.	.	.	.	10µM
CC(C)(C)c1ccc(C(=O)OC/C(O)=C(\C#N)c2nc3ccccc3s2)cc1	.	.	.	.	?
O=C(O)c1cc2ccccc2cc1O	/	.	.	/	/
CC(=O)NNC(=O)c1sc(=S)n2c1[nH]c(=O)c1sccc12	.	.	.	.	?
c1ccc(N2CCN(c3nc(NCc4ccco4)c4ccccc4n3)CC2)cc1	25µM[quencher]	.	.	.	?

High-throughput results from PubChem BioAssay.
